# From PubChem BioAssay (NCATS)
# Values joined by “and” are separate entries in the source; they are usually repeats but may differ in a detail not shown here. Equal values may be shown once. Inconclusive results are not listed. Active and inactive are the calls of the source. Unless noted, the call rests on the fitted dose curve; in most records, active means well fitted curve in the direction sought with a large enough effect; inconclusive means small, poorly fitted or top-dose-only effect, or another doubt; inactive means no such curve, though single readings can be large; an effect the other way counts as inactive or inconclusive.
# Key:
# [1] = qHTS Assay for Lipid Storage Modulators (AID 1519; calls by dose curve; on activity change, negative = inhibition: on the % scale 0 is the no-effect control and ±100 the full control effect); conditions: Drosophila S3 cells, BODIPY lipid droplet/cell ratio, laser cytometry, cells loaded with oleic acid
# Procedure, shortened: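 Cells seeded at 5,000 per well were treated with compounds over a concentration series and loaded with oleic acid (400 uM, as added). Lipid droplet fluorescence (488 nm excitation, 500-530 nm channel) was read by laser-scanning cytometry and normalized to 20 uM Triacsin C.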
# [2] = Cell Viability - LYMP2-007 (AID 979); conditions: LYMP2-007 lymphoblastoid cell viability; series mostly up to 92.2 µM;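 further: cells exposed to compound for 24 h before reading; 0% = DMSO only and the negative end = 92 µM tetraoctylammonium bromide; nearly all actives have a fitted effect of over 60% in size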
# Procedure, shortened: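 AC50 values come from Hill-equation fits of luminescent intracellular ATP (CellTiter-Glo, 30 min, room temperature) following 24 h compound exposure at 37 C. Cells: LYMP2-007 lymphoblastoid line, 2500 per well, in complete culture medium.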
# [3] = Cell Viability - LYMP2-008 (AID 980); conditions: LYMP2-008 lymphoblastoid cell viability, qHTS; series mostly up to 92.2 µM; further: on the % scale 0 is the no-effect control and ±100 the full control effect; nearly all actives have a fitted effect of over 60% in size
# Procedure, shortened: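 Cytotoxicity determined from ATP-dependent luciferase luminescence (CellTiter-Glo) following 24 h compound exposure of human lymphoblastoid LYMP2-008 cells at 37 C. Concentration-response data fitted to the Hill equation to give AC50.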
# [4] = Cell Viability - LYMP2-012 (AID 982); conditions: LYMP2-012 lymphoblastoid cell viability qHTS; series mostly up to 92.2 µM;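 further: cellular ATP by luciferase luminescence where a drop means cytotoxicity; cells exposed to compound for one day before reading; 0% = DMSO only and full loss = 92 µM tetraoctylammonium bromide; nearly all actives have a fitted effect of over 55% in size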
# [5] = Cell Viability - LYMP2-014 (AID 983); conditions: LYMP2-014 lymphoblastoid cells, viability qHTS; series mostly up to 92.2 µM;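 further: plate controls were DMSO only for no effect and 92 µM tetraoctylammonium bromide for full effect; nearly all actives have a fitted effect of over 50% in size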
# Procedure, shortened: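 Intracellular ATP loss, read by luciferase luminescence, measures acute cytotoxicity after 24 h compound exposure of lymphoblastoid LYMP2-014 cells (2500/well, 37 C). Concentration-response data fitted to the Hill equation for AC50.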
# [6] = Cell Viability - LYMP2-016 (AID 984); conditions: LYMP2-016 lymphoblastoid cell viability, qHTS; series mostly up to 92.2 µM;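 further: cells exposed to compound for 24 hours at 37 °C; on the % scale 0 is the no-effect control and ±100 the full control effect; nearly all actives have a fitted effect of over 55% in size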
# Procedure, shortened: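 Human lymphoblastoid LYMP2-016 cells, 2500 per well, treated with compounds for 24 h at 37 C. Viability read as intracellular ATP by CellTiter-Glo luminescence after 30 min at room temperature; AC50 from Hill fits of concentration-response.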
# [7] = Cell Viability - LYMP2-018 (AID 985); conditions: LYMP2-018 lymphoblastoid cells, viability (qHTS); series mostly up to 92.2 µM;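 further: plate controls were DMSO only for no effect and tetraoctylammonium bromide at 92 µM for full effect; nearly all actives have a fitted effect of over 50% in size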
# Procedure, shortened: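 Viability read as CellTiter-Glo luminescence (cellular ATP) after 24 hr compound exposure at 37 C of 2500 LYMP2-018 lymphoblastoid cells/well, pre-plated 5 hr. Hill-equation modelling gave AC50.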
# [8] = Cell Viability - LYMP2-020 (AID 986); conditions: series mostly up to 92.2 µM;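 further: plate controls were DMSO only for no effect and tetraoctylammonium bromide at 92 µM for full effect; nearly all actives have a fitted effect of over 55% in size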
# Procedure, shortened: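 Cytotoxicity in qHTS format: luminescent ATP readout from CellTiter-Glo after 24 h compound exposure at 37 C in complete medium. LYMP2-020 lymphoblastoid cells were seeded at 2500/well; concentration-response data fitted to the Hill equation for AC50.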
# [9] = Cell Viability - LYMP2-026 (AID 989); conditions: LYMP2-026 lymphoblastoid cell viability, qHTS; series mostly up to 92.2 µM; further: on the % scale 0 is the no-effect control and ±100 the full control effect; nearly all actives have a fitted effect of over 50% in size
# Procedure, shortened: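 Cytotoxicity read as ATP-dependent luminescence (CellTiter-Glo, 30 min room temperature) after 24 h compound treatment at 37 C. LYMP2-026 lymphoblastoid line seeded at 2500 cells/well; AC50 derived by standard Hill equation.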
# [10] = Cell Viability - LYMP1-002 - Assay at 24 hr (AID 993); conditions: LYMP1-002 lymphoblastoid cells viability; series mostly up to 92.2 µM; further: on the % scale 0 is the no-effect control and ±100 the full control effect
# Procedure, shortened: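 qHTS cytotoxicity at 24 h: CellTiter-Glo ATP luminescence in lymphoblastoid line LYMP1-002 incubated with compound at 37 °C. Concentration-response modeled with the Hill equation for AC50; tetraoctylammonium bromide served as positive control.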
# [11] = Validation of Assay for Modulators of Lamin A Splicing (AID 1459; active means well fitted curve in the direction sought with a large enough effect in the signal ratio; the % refers to the signal ratio;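 further: cells exposed to compound for two days before reading; 0% is about no effect; ratio rise marks activators and ratio drop marks inhibitors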); conditions: Lamin A splicing dual RFP/GFP fluorescence reporter; series mostly up to 9.22 µM
# Procedure, shortened: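 S3 HeLa stably expressing lamin A-EGFP splicing minigene and DsRed2, 600 cells/well in Opti-MEM with 2% FBS, treated 48 h at 37C; laser-scanning cytometry gives GFP/RFP total intensity ratio; ancitabine positive control, 0.5% DMSO vehicle.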
# [12] = molecular target: DNA repair nuclease/redox regulator APEX1 (Homo sapiens) (UniProt P27695); assay: qHTS Validation Assay for Inhibitors of the Human Apurinic/apyrimidinic Endonuclease 1 (APE1) (AID 1705;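 further: TAMRA fluorescence gain over two minutes as APE1 cuts a quenched THF abasic duplex; on the % scale 0 is the no-effect control and ±100 the full control effect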); conditions: purified APE1 endonuclease activity, fluorescence, titration; series mostly up to 57.1 µM
# DNA repair nuclease/redox regulator APEX1 (Homo sapiens), sequence (P27695 whole entry, looked up): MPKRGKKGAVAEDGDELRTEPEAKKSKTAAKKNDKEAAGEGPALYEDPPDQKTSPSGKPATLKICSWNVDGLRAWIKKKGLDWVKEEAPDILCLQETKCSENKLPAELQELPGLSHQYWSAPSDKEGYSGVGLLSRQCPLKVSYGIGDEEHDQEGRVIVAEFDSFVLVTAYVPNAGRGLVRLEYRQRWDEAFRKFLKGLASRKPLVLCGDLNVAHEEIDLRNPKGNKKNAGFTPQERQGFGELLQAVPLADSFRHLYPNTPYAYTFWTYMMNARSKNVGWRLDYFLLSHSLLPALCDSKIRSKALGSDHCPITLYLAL
# Procedure, shortened: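 Fluorogenic double-stranded THF abasic-site substrate (5'-TAMRA/3'-BHQ-2), 50 nM final. Enzyme preincubated with compound 15 min at room temperature, then substrate added. Kinetic fluorescence (ex 525/em 598 nm) read three times at 60 s intervals; activity taken as third-minus-first read difference.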
# [13] = Counterscreen for APE1 Inhibitors: Fluorescent Dye Displacement Validation Assay (AID 1707); conditions: fluorescent dye displacement from DNA; series mostly up to 57.1 µM;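 further: plate controls were ThO with dsDNA and no compound for no effect and ThO without dsDNA for full effect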
# Procedure, shortened: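 Loss of Thiazole Orange fluorescence marks promiscuous DNA binders. The dye (250 nM) is mixed with 50 nM abasic-site dsDNA in pH7.5 Tris buffer containing MgCl2, then compounds are added and emission is read once.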
# [14] = molecular target: Endonuclease 4 (Escherichia coli (strain K12)) (UniProt P0A6C1); assay: Counterscreen for APE1 Inhibitors: qHTS Validation Assay for Inhibitors of Endonuclease IV (AID 1708); further: on the % scale 0 is the no-effect control and ±100 the full control effect; conditions: E. coli endonuclease IV, DNA cleavage fluorescence; series mostly up to 57.1 µM
# Procedure, shortened: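 Incision of a double-stranded 50 nM TAMRA/BHQ-2 abasic substrate was followed kinetically (525/598 nm, reads every 60 s) after 15 min enzyme–compound preincubation with 2 nM EndoIV in pH 7.5 Tris buffer with MgCl2, DTT and Tween-20; concentration-response format.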
# [15] = qHTS for differential inhibitors of proliferation of Plasmodium falciparum line 7G8 (AID 1815); conditions: Plasmodium falciparum 7G8 proliferation inhibition; series mostly up to 28.7 µM;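 further: parasite growth measured after three days of incubation; plate controls were vehicle wells for no effect and reference inhibitor wells for full effect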
# [16] = qHTS for differential inhibitors of proliferation of Plasmodium falciparum line GB4 (AID 1816); conditions: series mostly up to 28.7 µM;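 further: parasite growth measured after 72 h incubation; 0% = vehicle DMSO and -100% = reference inhibitor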
# [17] = qHTS for differential inhibitors of proliferation of Plasmodium falciparum line 3D7 (AID 1876);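 further: parasite growth measured after three days of culture; 0% = vehicle wells and -100% = reference inhibitor wells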; conditions: P. falciparum 3D7 proliferation inhibition; series mostly up to 28.7 µM
# [18] = qHTS for differential inhibitors of proliferation of Plasmodium falciparum line D10 (AID 1877); conditions: series mostly up to 28.7 µM;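 further: parasites grown with compound for 72 h before DNA staining; plate controls were vehicle wells for no effect and reference inhibitor wells for full effect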
# [19] = qHTS for differential inhibitors of proliferation of Plasmodium falciparum line Dd2 (AID 1882); conditions: series mostly up to 28.7 µM;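 further: plate controls were DMSO vehicle for no effect and 0.29 µM artemisinin for full effect; nearly all actives have a fitted effect of over 65% in size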
# Procedure, shortened: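 SYBR Green DNA fluorescence (ex 485, em 535 nm) after overnight lysis quantifies parasite growth; compound exposure lasted 72 h at 37 C on infected red cells at 2.5% hematocrit, 0.3% parasitemia (final). Artemisinin 0.29 uM and vehicle wells define normalization.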
# [20] = qHTS for differential inhibitors of proliferation of Plasmodium falciparum line W2 (AID 1883); conditions: series mostly up to 28.7 µM;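 further: parasites grown with compound for 72 h before lysis and staining; 0% = vehicle wells and -100% = control inhibitor wells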
# [21] = measured here: cell count channel max response
# [22] = measured here: lipid channel max response
compound,measurement,setting,value
OC(c1cc(C(F)(F)F)nc2c(C(F)(F)F)cccc12)C1CCCCN1 (stereo unspecified),"activity change, negative = inhibition",[1]; at 57.5 µM (top of the series),2.49% (inactive)
same,max response,[1]; [21],6.15%
same,max response,[1]; [22],10.3%
NCC1CCC(C(=O)O)CC1 (stereo unspecified),"activity change, negative = inhibition",[1]; at 25.7 µM (top of the series),-1.26% (inactive)
same,"activity change, negative = inhibition",[1]; at 57.5 µM (top of the series),6.78% (inactive)
same,max response,[1]; [21],-0.272% and 28.1%
same,max response,[1]; [22],-2.41% and 39.3%
C=C1c2cccc(O)c2C(O)=C2C(=O)[C@@]3(O)C(O)=C(C(N)=O)C(=O)[C@@H](N(C)C)[C@@H]3[C@@H](O)[C@H]12,"activity change, negative = inhibition",[1]; at 25.7 µM (top of the series),1.55% (inactive)
same,max response,[1]; [21],-8.47%
same,max response,[1]; [22],-6.76%
CN(C)CCN(Cc1ccc(Cl)cc1)c1ccccn1,"activity change, negative = inhibition",[1]; at 25.7 µM (top of the series),-3.62% (inactive)
same,max response,[1]; [21],-9.2%
same,max response,[1]; [22],-15.8%
CCC(c1ccc(O)cc1)C(CC)c1ccc(O)cc1 (stereo unspecified),"activity change, negative = inhibition",[1]; at 57.5 µM (top of the series),9.03% (inactive)
same,max response,[1]; [21],10.5%
same,max response,[1]; [22],25.1%
CCC(=C(CC)c1ccc(O)cc1)c1ccc(O)cc1,"activity change, negative = inhibition",[1]; at 25.7 µM (top of the series),-5.29% (inactive)
same,max response,[1]; [21],-17.8%
same,max response,[1]; [22],-23.1%
COc1ccc2ccc(=O)oc2c1CC=C(C)C,"activity change, negative = inhibition",[1]; at 57.5 µM (top of the series),9.52% (inactive)
same,max response,[1]; [21],4.48%
same,max response,[1]; [22],16.7%
Nc1ccn([C@@H]2O[C@H](CO)[C@@H](O)[C@H]2O)c(=O)n1,"activity change, negative = inhibition",[1]; at 57.5 µM (top of the series),-3.18% (inactive)
same,max response,[1]; [21],-16.3%
same,max response,[1]; [22],-19.1%
CC(NCCc1ccc(O)cc1)C(O)c1ccc(O)cc1 (stereo unspecified),"activity change, negative = inhibition",[1]; at 57.5 µM (top of the series),2.67% (inactive)
same,max response,[1]; [21],13.6%
same,max response,[1]; [22],20%
CC1(C)OC2CC3C4CC(F)C5=CC(=O)C=CC5(C)C4C(O)CC3(C)[C@]2(C(=O)CO)O1 (stereo partly specified),"activity change, negative = inhibition",[1]; at 57.5 µM (top of the series),6.59% (inactive)
same,max response,[1]; [21],10.6%
same,max response,[1]; [22],23.9%
Cc1cc2nc3c(=O)[nH]c(=O)nc-3n(CC(O)C(O)C(O)CO)c2cc1C (stereo unspecified),"activity change, negative = inhibition",[1]; at 25.7 µM (top of the series),0.295% (inactive)
same,"activity change, negative = inhibition",[1]; at 57.5 µM (top of the series),10.9% (inactive) and -20.1% (inactive)
same,max response,[1]; [21],2.32% and -7.87% and -11.2%
same,max response,[1]; [22],0.677% and 3.75% and -34%
NS(=O)(=O)c1cc(Cl)c(Cl)c(S(N)(=O)=O)c1,"activity change, negative = inhibition",[1]; at 25.7 µM (top of the series),-3.46% (inactive)
same,max response,[1]; [21],-9.93%
same,max response,[1]; [22],-12.7%
CN[C@H]1[C@@H](O[C@@H]2[C@H](O[C@@H]3[C@@H](O)[C@@H](O)[C@@H](N=C(N)N)[C@@H](O)[C@@H]3N=C(N)N)O[C@H](C)[C@@]2(O)C=O)O[C@@H](CO)[C@@H](O)[C@H]1O,"activity change, negative = inhibition",[1]; at 25.7 µM (top of the series),-5.41% (inactive)
same,max response,[1]; [21],12.5%
same,max response,[1]; [22],7.05%
CS(=O)(=O)c1ccc(C2=C(c3ccccc3)C(=O)OC2)cc1,"activity change, negative = inhibition",[1]; at 57.5 µM (top of the series),14.5% (inactive)
same,max response,[1]; [21],15.3%
same,max response,[1]; [22],35.2%
C[C@@H]1C[C@H]2[C@@H]3CCC4=CC(=O)C=C[C@]4(C)[C@@]3(F)[C@@H](O)C[C@]2(C)[C@@]1(O)C(=O)CO,outcome,[2],inactive
same,outcome,[3],inactive
same,outcome,[4],inactive
same,outcome,[5],inactive
same,outcome,[6],inactive
same,outcome,[7],inactive
same,outcome,[8],inactive
same,outcome,[9],inactive
same,outcome,[10],inactive
CCNC(=O)[C@H]1O[C@@H](n2cnc3c(N)nc(NCCc4ccc(CCC(=O)O)cc4)nc32)[C@H](O)[C@H]1O,outcome,[11],inactive
same,"activity change, negative = inhibition",[1]; at 57.5 µM (top of the series),-1.93% (inactive)
same,max response,[1]; [21],-4.53%
same,max response,[1]; [22],-7.25%
same,outcome,[12],inactive
same,outcome,[13],inactive
same,outcome,[14],inactive
same,outcome,[15],inactive
same,outcome,[16],inactive
same,outcome,[17],inactive
same,outcome,[18],inactive
same,outcome,[19],inactive
same,outcome,[20],inactive
